Data: PubChem BioAssay (NCATS)
Records with an inconclusive call do not appear. A number with no mark means an inactive call. Calls of active or inactive are those of the source. Calls come from the whole dose curve; as a rule, active = well fitted curve in the direction sought with a large enough effect; inconclusive = small, poorly fitted or top-dose-only effect, or another doubt; inactive = no such curve, though single readings can be large; an effect the other way counts as inactive or inconclusive.

What was measured:
[1] = Quantitative High-Throughput drug screen in 47 multiple myeloma cell lines against the NCATS MIPE library collection: KMS21BM_JCRB cell viability assay (AID 1918974); settings: ATP luminescence, 48 h; viability: at 45.8 µM unless noted
Procedure, shortened: (§1)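 Approved and investigational drugs from MIPE 4.0 were added by pin tool to 500 cells per well. After 48 hours at 37C, ATP-based CellTiter-Glo luminescence indicated remaining viability.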

[2] = Quantitative High-Throughput drug screen in 47 multiple myeloma cell lines against the NCATS MIPE library collection: KMS26_JCRB cell viability assay (AID 1918975); note: nearly all actives have a fitted effect of over 45% in size
Procedure, shortened: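 Luminescent ATP measurement with CellTiter-Glo gives viability, scaled between DMSO-only wells (100%) and media-only wells (0%). Cells, 500 per well, faced library compounds for 48 hours at 37C.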

[3] = Quantitative High-Throughput drug screen in 47 multiple myeloma cell lines against the NCATS MIPE library collection: MMM1_PLB cell viability assay (AID 1918976); note: nearly all actives have a fitted effect of over 35% in size
Procedure, shortened: (§2)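 500 cells/well; MIPE 4.0 drugs pin-transferred; 48 h, 37C, 5% CO2. CellTiter-Glo, 5 min RT, luminescence. Controls: DMSO 100%, media 0%.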

[4] = Quantitative High-Throughput drug screen in 47 multiple myeloma cell lines against the NCATS MIPE library collection: MOLP8_DSMZ cell viability assay (AID 1918977); note: nearly all actives have a fitted effect of over 45% in size
Procedure, shortened: as §2

[5] = Quantitative High-Throughput drug screen in 47 multiple myeloma cell lines against the NCATS MIPE library collection: OCIMY1_PLB cell viability assay (AID 1918979); note: nearly all actives have a fitted effect of over 35% in size; for viability: series mostly up to about 46 µM
Procedure, shortened: as §2

[6] = Quantitative High-Throughput drug screen in 47 multiple myeloma cell lines against the NCATS MIPE library collection: MM1S_ATCC cell viability assay (AID 1918980); note: nearly all actives have a fitted effect of over 45% in size
Procedure, shortened: as §2

[7] = Quantitative High-Throughput drug screen in 47 multiple myeloma cell lines against the NCATS MIPE library collection: MM1R_ATCC cell viability assay (AID 1918981); note: nearly all actives have a fitted effect of over 35% in size
Procedure, shortened: as §2

[8] = Quantitative High-Throughput drug screen in 47 multiple myeloma cell lines against the NCATS MIPE library collection: LP1_DSMZ cell viability assay (AID 1918982); note: nearly all actives have a fitted effect of over 35% in size
Procedure, shortened: as §2

[9] = Quantitative High-Throughput drug screen in 47 multiple myeloma cell lines against the NCATS MIPE library collection: KMS28PE_JCRB cell viability assay (AID 1918983); note: nearly all actives have a fitted effect of over 35% in size
Procedure, shortened: as §2

[10] = Quantitative High-Throughput drug screen in 47 multiple myeloma cell lines against the NCATS MIPE library collection: L363_DSMZ cell viability assay (AID 1918984); note: nearly all actives have a fitted effect of over 40% in size
Procedure, shortened: as §2

[11] = Quantitative High-Throughput drug screen in 47 multiple myeloma cell lines against the NCATS MIPE library collection: KMS34_JCRB cell viability assay (AID 1918985); note: nearly all actives have a fitted effect of over 40% in size
Procedure, shortened: as §2

[12] = Quantitative High-Throughput drug screen in 47 multiple myeloma cell lines against the NCATS MIPE library collection: OCIMY7_PLB cell viability assay (AID 1918987); note: nearly all actives have a fitted effect of over 65% in size
Procedure, shortened: as §2

[13] = Quantitative High-Throughput drug screen in 47 multiple myeloma cell lines against the NCATS MIPE library collection: OCIMY5_PLB cell viability assay (AID 1918988); note: nearly all actives have a fitted effect of over 65% in size
Procedure, shortened: as §2

[14] = Quantitative High-Throughput drug screen in 47 multiple myeloma cell lines against the NCATS MIPE library collection: OPM1_PLB cell viability assay (AID 1918989); note: nearly all actives have a fitted effect of over 40% in size
Procedure, shortened: as §2

[15] = Quantitative High-Throughput drug screen in 47 multiple myeloma cell lines against the NCATS MIPE library collection: SKMM1_PLB cell viability assay (AID 1919863); settings: SKMM1 myeloma viability, CellTiter-Glo ATP, 48 h; viability: active compounds read low; note: nearly all actives have a fitted effect of over 35% in size; for viability: series mostly up to about 46 µM
Procedure, shortened: as §2

[16] = Quantitative High-Throughput drug screen in 47 multiple myeloma cell lines against the NCATS MIPE library collection: U266_ATCC cell viability assay (AID 1919864); note: nearly all actives have a fitted effect of over 35% in size
Procedure, shortened: as §2

[17] = Quantitative High-Throughput drug screen in 47 multiple myeloma cell lines against the NCATS MIPE library collection: XG6_PLB cell viability assay (AID 1919865); note: nearly all actives have a fitted effect of over 40% in size
Procedure, shortened: as §2

[18] = Quantitative High-Throughput drug screen in 47 multiple myeloma cell lines against the NCATS MIPE library collection: XG1_PLB cell viability assay (AID 1919866); note: nearly all actives have a fitted effect of over 35% in size
Procedure, shortened: as §2

[19] = Quantitative High-Throughput drug screen in 47 multiple myeloma cell lines against the NCATS MIPE library collection: NCIH929_DSMZ cell viability assay (AID 1918978); note: nearly all actives have a fitted effect of over 35% in size
Procedure, shortened: as §2

[20] = Quantitative High-Throughput drug screen in 47 multiple myeloma cell lines against the NCATS MIPE library collection: KMS20_JCRB cell viability assay (AID 1918973); note: nearly all actives have a fitted effect of over 45% in size
Procedure, shortened: as §1
Potency is the fitted concentration of half-maximal effect.

For `C[C@@H](Oc1cc(-c2cnn(C3CCNCC3)c2)cnc1N)c1c(Cl)ccc(F)c1Cl`, the Potency [1] was 8330 nM (active), the Potency [2] was 14800 nM (active) and the Potency [3] was 9350 nM (active). For the same compound, the Potency [4] was 13200 nM (active), the Potency [5] was 20900 nM (active) and the Potency [6] was 18700 nM (active). For the same compound, the Potency [7] was 14800 nM (active), the Potency [8] was 14800 nM (active) and the Potency [9] was 11800 nM (active). The Potency [10] was 4690 nM (active), the Potency [11] was 11800 nM (active) and the Potency [12] was 3320 nM (active). The Potency [13] was 5260 nM (active), the Potency [14] was 5900 nM (active) and the Potency [15] was 7430 nM (active). For the same compound, the Potency [16] was 14800 nM (active), the Potency [17] was 2350 nM (active) and the Potency [18] was 4690 nM (active).

For `COC(=O)Nc1nc2ccc(C(=O)c3ccc(F)cc3)cc2[nH]1`, the Potency [1] was 296 nM (active), the Potency [2] was 5260 nM (active) and the Potency [3] was 11800 nM (active). For the same compound, the Potency [4] was 418 nM (active), the Potency [19] was 743 nM (active) and the Potency [5] was 662 nM (active). For the same compound, the Potency [8] was 935 nM (active), the Potency [9] was 1660 nM (active) and the Potency [11] was 935 nM (active). For the same compound, the Potency [12] was 296 nM (active), the Potency [13] was 469 nM (active) and the Potency [14] was 590 nM (active). The Potency [15] was 469 nM (active), the Potency [17] was 469 nM (active) and the Potency [18] was 332 nM (active).

For `Cc1c(NC(=O)OC[C@@H]2COCCN2)cn2ncnc(Nc3ccc4c(cnn4Cc4cccc(F)c4)c3)c12`, the Potency [20] was 1870 nM (active), the Potency [19] was 18700 nM (active) and the Potency [5] was “inactive”. The Potency [9] was 16600 nM (active), the Potency [12] was 590 nM (active) and the Potency [13] was 16.6 nM (active). The Potency [14] was 4180 nM (active), the Potency [17] was 37.2 nM (active) and the Potency [18] was 83.3 nM (active).

For `CNC(=O)CN1CCC(Oc2cc3c(Nc4cccc(Cl)c4F)ncnc3cc2OC)CC1`, the Potency [20] was 41.8 nM (active), the Potency [19] was 59 nM (active) and the Potency [9] was 83.3 nM (active). The Potency [11] was 37.2 nM (active), the Potency [12] was 83.3 nM (active) and the Potency [13] was 11.8 nM (active). For the same compound, the Potency [14] was 33.2 nM (active), the Potency [15] was 26.4 nM (active) and the Potency [16] was “inactive”. The Potency [17] was “inactive” and the Potency [18] was 23.5 nM (active).

In the case of `O=C(C=Cc1cccnc1)NCCCCC1CCN(C(=O)c2ccccc2)CC1`, the Potency [1] was 16.6 nM (active), the Potency [2] was 5.3 nM (active) and the Potency [4] was “inactive”. The Potency [6] was 29.6 nM (active), the Potency [9] was 132 nM (active) and the Potency [11] was 16.6 nM (active). For the same compound, the Potency [12] was 10.5 nM (active), the Potency [13] was 41.8 nM (active) and the Potency [14] was 11.8 nM (active). The Potency [15] was 59 nM (active), the Potency [16] was 18700 nM (active) and the Potency [17] was 74.3 nM (active). The Potency [18] was 1 nM (active).

For `Nc1cccc(-c2cc3c(Oc4cccc(O)c4)ncnc3[nH]2)c1`, the Potency [20] was 18700 nM (active), the Potency [19] was 23500 nM (active) and the Potency [5] was “inactive”. For the same compound, the Potency [6] was 3320 nM (active), the Potency [10] was “inactive” and the Potency [11] was 18700 nM (active). The Potency [12] was 2640 nM (active), the Potency [13] was 23500 nM (active) and the Potency [14] was 20900 nM (active). For the same compound, the Potency [17] was 2090 nM (active).

For `CC=CC1=C(C(=O)O)N2C(=O)[C@H](NC(=O)[C@H](N)c3ccc(O)cc3)[C@@H]2SC1`, the Potency [20] was 26400 nM (active), the Potency [4] was “inactive” and the Potency [6] was 14800 nM (active). For the same compound, the Potency [7] was “inactive”, the Potency [9] was “inactive” and the Potency [10] was “inactive”. The Potency [11] was “inactive”, the Potency [12] was 26400 nM (active) and the viability [15] was 117%. The Potency [17] was “inactive” and the Potency [18] was “inactive”.

For `CNC(=O)c1ccc(N2C(=S)N(c3cnc(C#N)c(C(F)(F)F)c3)C(=O)C23CCC3)cc1F`, the Potency [20] was 2350 nM (active), the Potency [2] was 1480 nM (active) and the Potency [19] was 332 nM (active). The Potency [7] was 1050 nM (active), the Potency [9] was 26400 nM (active) and the Potency [10] was 7430 nM (active). For the same compound, the Potency [11] was “inactive”, the Potency [12] was 526 nM (active) and the Potency [13] was 118 nM (active). The Potency [14] was 2640 nM (active), the Potency [16] was 662 nM (active) and the Potency [17] was 93.5 nM (active). The Potency [18] was 264 nM (active).

In the case of `Cc1ccc(CN2CCNCC2)cc1NC(=O)CNc1ccc(F)c(F)c1`, the Potency [20] was “inactive”, the Potency [3] was 16600 nM (active) and the Potency [19] was “inactive”. For the same compound, the Potency [5] was “inactive”, the Potency [6] was 2640 nM (active) and the Potency [7] was 26400 nM (active). For the same compound, the Potency [9] was 20900 nM (active), the Potency [13] was 18700 nM (active) and the Potency [16] was 29600 nM (active). The Potency [17] was “inactive”.

For `CC=C1NC(=O)[C@H]2CSSCCC=C[C@H](CC(=O)N[C@H](C(C)C)C(=O)N2)OC(=O)[C@H](C(C)C)NC1=O`, the Potency [20] was 20.9 nM (active), the Potency [3] was 935 nM (active) and the Potency [4] was 13.2 nM (active). The Potency [19] was 52.6 nM (active), the Potency [5] was 118 nM (active) and the Potency [7] was 16.6 nM (active). The Potency [8] was 11.8 nM (active), the Potency [9] was 20.9 nM (active) and the Potency [10] was 6.6 nM (active). The Potency [11] was 26.4 nM (active), the Potency [12] was 59 nM (active) and the Potency [13] was 6.6 nM (active). The Potency [14] was 13.2 nM (active), the Potency [15] was 41.8 nM (active) and the Potency [16] was 37.2 nM (active). For the same compound, the Potency [17] was 23.5 nM (active) and the Potency [18] was 26.4 nM (active).

With `c1ccc2c(CCNc3ccc(Nc4ccncc4)cc3)c[nH]c2c1` the Potency [20] was 10500 nM (active), the Potency [3] was 13200 nM (active) and the Potency [19] was 20900 nM (active). The Potency [5] was “inactive”, the Potency [6] was 2960 nM (active) and the Potency [7] was 3320 nM (active). For the same compound, the Potency [9] was 18700 nM (active), the Potency [10] was 4690 nM (active) and the Potency [12] was 8330 nM (active). The Potency [13] was 20900 nM (active), the Potency [14] was 18700 nM (active) and the Potency [15] was 29600 nM (active). For the same compound, the Potency [16] was 20900 nM (active), the Potency [17] was 23500 nM (active) and the Potency [18] was 20900 nM (active).

With `NC(=O)c1c(OCc2c(F)cc(Br)cc2F)nsc1NC(=O)NCCCCN1CCCC1` the Potency [20] was 7430 nM (active), the Potency [4] was 26400 nM (active) and the Potency [19] was 9350 nM (active). The Potency [6] was 2960 nM (active), the Potency [7] was 20900 nM (active) and the Potency [9] was 18700 nM (active). For the same compound, the Potency [10] was “inactive”, the Potency [11] was 20900 nM (active) and the Potency [12] was 8330 nM (active). The Potency [13] was 23500 nM (active), the Potency [14] was 13200 nM (active) and the Potency [15] was 29600 nM (active). For the same compound, the Potency [16] was 29600 nM (active), the Potency [17] was 7430 nM (active) and the Potency [18] was 8330 nM (active).
